Several values for one entry are separate records, joined by “and”; a condition that tells them apart may be missing. Identical values can stand only once. More than one record can exist for a structure, and the calls need not agree. Activity calls are given as the source filed them. How the source made its calls: active means hit-call score of the fitted dose curve at least 0.9, where 1 is the maximum; inactive means score below 0.9.
Assays:
[1] = BSK_3C_uPAR: BioMAP Diversity Plus: 3C Assay for Urokinase-type plasminogen activator receptor (uPAR) Biomarker Activity (AID 2282998); conditions: BioMAP 3C HUVEC, uPAR biomarker ELISA; actives raise or lower the signal
Method in brief: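 ELISA readout of uPAR on human vascular endothelium (umbilical vein primary cells), taken 24 h after chemical dosing. Increases and decreases are both fitted relative to DMSO vehicle.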

[2] = BSK_4H_Eotaxin3: BioMAP Diversity Plus: 4H Assay for Eotaxin 3 Biomarker Activity (AID 2283000); conditions: primary human endothelial cells (HUVEC); actives raise or lower the signal
Method in brief: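 HUVEC, 24 h post-dose, ELISA for Eotaxin-3/CCL26. Gain or loss of signal fitted bidirectionally vs DMSO baseline.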

[3] = read-out: Interleukin-1 alpha (IL1a), IL1A (gene 3552); test: BSK_BE3C_IL1a: BioMAP Diversity Plus: BE3C Assay for Interleukin-1 alpha (IL1a) Biomarker Activity (AID 2283016); conditions: primary human bronchial epithelial cells; actives raise or lower the signal
Method in brief: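 BE3C primary human bronchial epithelium; cpd 24 h; IL-1a by ELISA; bidirectional fit vs DMSO; parallel SRB (0.1% SRB, 10% TCA fix, 560 nm) for cytotoxicity.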

[4] = read-out: Tissue Factor, F3 (gene 2152); test: BSK_CASM3C_TissueFactor: BioMAP Diversity Plus: CASM3C Assay for Tissue Factor Biomarker Activity (AID 2283052); conditions: primary human coronary artery smooth muscle cells; actives raise or lower the signal;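 further: cell surface tissue factor protein level read by ELISA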
[5] = read-out: Urokinase-type plasminogen activator receptor (uPAR), PLAUR (gene 5329); test: BSK_CASM3C_uPAR: BioMAP Diversity Plus: CASM3C Assay for Urokinase-type plasminogen activator receptor (uPAR) Biomarker Activity (AID 2283054); conditions: primary human coronary artery smooth muscle cells; actives raise or lower the signal;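 further: cell-surface uPAR protein level quantified by ELISA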
[6] = read-out: Collagen III, COL3A1 (gene 1281); test: BSK_hDFCGF_CollagenIII: BioMAP Diversity Plus: hDFCGF Assay for Collagen III Biomarker Activity (AID 2283056); conditions: primary human foreskin fibroblasts; actives raise or lower the signal
Method in brief: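 Human foreskin primary fibroblasts were exposed to test chemicals for 24 h, after which collagen III was quantified by ELISA. Activity was fitted bidirectionally against DMSO as negative control and baseline.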

[7] = read-out: Epidermal growth factor receptor (EGFR), EGFR (gene 1956); test: BSK_hDFCGF_EGFR: BioMAP Diversity Plus: hDFCGF Assay for Epidermal growth factor receptor (EGFR) Biomarker Activity (AID 2283057); conditions: primary human foreskin fibroblasts; actives raise or lower the signal
Method in brief: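 hDFCGF system, primary human foreskin fibroblasts; compound 24 h; EGFR measured by ELISA; DMSO = negative control/baseline; bidirectional fitting.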

[8] = read-out: Vascular cell adhesion molecule 1 (VCAM1), VCAM1 (gene 7412); test: BSK_hDFCGF_VCAM1: BioMAP Diversity Plus: hDFCGF Assay for Vascular cell adhesion molecule 1 (VCAM1) Biomarker Activity (AID 2283065); conditions: primary human foreskin fibroblasts; actives raise or lower the signal
Method in brief: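 Primary human foreskin fibroblasts (hDFCGF system) were dosed with chemical and VCAM-1 was measured by ELISA 24 h later. Bidirectional curve fitting used DMSO as negative control and activity baseline.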

[9] = read-out: Intercellular Adhesion Molecule 1 (ICAM1), ICAM1 (gene 3383); test: BSK_KF3CT_ICAM1: BioMAP Diversity Plus: KF3CT Assay for Intercellular Adhesion Molecule 1 (ICAM1) Biomarker Activity (AID 2283067); conditions: primary human keratinocytes with fibroblasts; actives raise or lower the signal
Method in brief: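 Human keratinocyte plus foreskin fibroblast primary co-culture was exposed to chemical for 24 h. ICAM-1 was then quantified by ELISA, and the data were fit bidirectionally against DMSO as the negative control and baseline.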

[10] = read-out: E-selectin (Homo sapiens) (UniProt P16581); test: BSK_LPS_Eselectin: BioMAP Diversity Plus: LPS Assay for Eselectin Biomarker Activity (AID 2283077); conditions: primary human HUVEC with PBMC; actives raise or lower the signal
Method in brief: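 Human umbilical vein endothelial cells co-cultured with peripheral blood mononuclear cells under LPS stimulation; E-selectin measured by ELISA 24 h after chemical dosing. Activity fitted bidirectionally against DMSO as negative control and baseline.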

[11] = read-out: Interleukin-1 alpha (IL1a), IL1A (gene 3552); test: BSK_LPS_IL1a: BioMAP Diversity Plus: LPS Assay for Interleukin-1 alpha (IL1a) Biomarker Activity (AID 2283080); conditions: primary human HUVEC with PBMC; actives raise or lower the signal
Method in brief: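 Human umbilical vein endothelial cells co-cultured with peripheral blood mononuclear cells were LPS-stimulated and exposed to test chemicals for 24 h. IL-1 alpha was quantified by ELISA, with bidirectional curve fitting against DMSO as the negative control and baseline.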

[12] = read-out: Monocyte Chemoattractant Protein-1 (MCP1), CCL2 (gene 6347); test: BSK_LPS_MCP1: BioMAP Diversity Plus: LPS Assay for Monocyte Chemoattractant Protein-1 (MCP1) Biomarker Activity (AID 2283081); conditions: primary human HUVEC with PBMC; actives raise or lower the signal
Method in brief: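 HUVEC plus PBMC co-culture (human primary cells, LPS system) exposed to test chemical for 24 h; MCP-1 measured by ELISA. Bidirectional curve fitting against DMSO baseline; parallel SRB total-protein staining flags overt cytotoxicity.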

[13] = BSK_LPS_PGE2: BioMAP Diversity Plus: LPS Assay for Prostaglandin E2 (PGE2) Biomarker Activity (AID 2283082); conditions: primary human HUVEC with PBMC; actives raise or lower the signal;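 on AC50: secreted prostaglandin E2 measured by ELISA in LPS-stimulated co-culture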
Method in brief: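 LPS-activated HUVEC/PBMC co-culture; cmpd dosed, 24 h; PGE2 by ELISA; bidirectional fit vs DMSO; SRB (0.1%, TCA-fixed, 560 nm) in parallel plates for overt cytotox.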

[14] = read-out: Macrophage colony-stimulating factor (MCSF), CSF1 (gene 1435); test: BSK_LPS_MCSF: BioMAP Diversity Plus: LPS Assay for Macrophage colony-stimulating factor (MCSF) Biomarker Activity (AID 2283083); conditions: primary human HUVEC with PBMC; actives raise or lower the signal
Method in brief: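 Human umbilical vein endothelial cells co-cultured with peripheral blood mononuclear cells were exposed to compound for 24 h. M-CSF levels were measured by ELISA, and bidirectional curve fitting used DMSO as the negative control and baseline.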

CD69, CD69 (gene 969) = test: BSK_SAg_CD69: BioMAP Diversity Plus: SAg Assay for CD69 Biomarker Activity (AID 2283089); conditions: primary human HUVEC with PBMC; actives raise or lower the signal
Method in brief: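 HUVEC co-cultured with PBMC were dosed with chemical, and CD69 was measured by ELISA with fluorescence read-out 24 h later. Bidirectional curve fitting used DMSO as negative control and activity baseline.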

[15] = BSK_SAg_PBMCCytotoxicity: PBMC Cytotoxicity Assessment in the BioMAP Diversity Plus: SAg Assay (AID 2283093); conditions: primary human HUVEC with PBMC;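 further: PBMC viability measured as Alamar Blue reduction fluorescence at 546/580 nm; fitted both ways against DMSO so a hit may be loss or gain of signal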
Method in brief: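 Compound added to 75,000 PBMC/well for 1 h; SEB and TSST-1 then added at 20 ng/mL final each; 90 h incubation; Alamar Blue 6 h; read 546/580 nm ex/em. Activity fitted bidirectionally relative to DMSO baseline.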

[16] = read-out: Monocyte Chemoattractant Protein-1 (MCP1), CCL2 (gene 6347); test: BSK_hDFCGF_MCP1: BioMAP Diversity Plus: hDFCGF Assay for Monocyte Chemoattractant Protein-1 (MCP1) Biomarker Activity (AID 2284285); conditions: primary human foreskin fibroblasts
Method in brief: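 Human foreskin fibroblasts (hDFCGF system) were exposed to compound and secreted MCP-1 was measured by ELISA after 24 hours. Activity was fitted relative to DMSO. Cytotoxicity was checked by SRB total-protein staining in parallel cultures.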

[17] = molecular target: Hepatocyte nuclear factor 6 (Homo sapiens) (UniProt Q9UBC0); test: ATG_HNF6_CIS: Attagene CIS-FACTORIAL HepG2 Assay for human Hepatocyte Nuclear Factor 6 (HNF6) (AID 2282952); conditions: HepG2 Attagene cis-factorial HNF6 reporter transcription; actives raise or lower the signal
Method in brief: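 HepG2 cells transiently transfected with cis-element-driven multiple reporter transcription units, dosed 24 h; reporter mRNA quantified by RT-PCR, FAM primer extension, HpaI digestion and capillary electrophoresis; bidirectional fit versus DMSO baseline.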

[18] = ATG_Oct_MLP_CIS: Attagene CIS-FACTORIAL HepG2 Assay for human Octamer-Binding Transcription Factor (Oct) (AID 2282993); conditions: HepG2 Attagene cis-factorial Oct reporter, mRNA; actives raise or lower the signal
Method in brief: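 Transient MRTU transfection of HepG2 → 24 h compound treatment → RNA isolation, reverse transcription, PCR → 6-FAM primer extension, HpaI digest → capillary electrophoresis. Activity fitted both directions against DMSO.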

[19] = ATG_RORE_CIS: Attagene CIS-FACTORIAL HepG2 Assay for human RAR-related Orphan Receptor Element (RORE) (AID 2282959); conditions: HepG2 Attagene cis-factorial RORE reporter, mRNA; actives raise or lower the signal
Method in brief: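 Measured here: transcript induction of a cis-regulated reporter in HepG2 cells transiently transfected via FuGene 6. After 24 h, RNA was processed by RT-PCR and fluorescent capillary electrophoresis; DMSO defined baseline activity.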

Measured: AC50

Sequence of Hepatocyte nuclear factor 6 (Homo sapiens) (Q9UBC0 whole entry, looked up): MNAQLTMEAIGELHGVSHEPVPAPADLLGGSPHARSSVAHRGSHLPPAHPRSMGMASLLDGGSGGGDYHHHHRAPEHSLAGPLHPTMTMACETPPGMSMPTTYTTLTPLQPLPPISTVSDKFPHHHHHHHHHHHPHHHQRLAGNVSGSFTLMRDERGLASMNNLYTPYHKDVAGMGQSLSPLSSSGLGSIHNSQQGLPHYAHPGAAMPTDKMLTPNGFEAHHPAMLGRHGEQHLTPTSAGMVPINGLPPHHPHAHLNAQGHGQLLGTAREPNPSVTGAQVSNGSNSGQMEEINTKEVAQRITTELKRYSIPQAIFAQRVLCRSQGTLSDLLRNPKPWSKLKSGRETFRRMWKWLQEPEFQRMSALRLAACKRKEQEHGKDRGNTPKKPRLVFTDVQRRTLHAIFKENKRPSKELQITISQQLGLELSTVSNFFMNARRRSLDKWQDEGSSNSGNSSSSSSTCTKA
Sequence of E-selectin (Homo sapiens) (P16581 whole entry, looked up): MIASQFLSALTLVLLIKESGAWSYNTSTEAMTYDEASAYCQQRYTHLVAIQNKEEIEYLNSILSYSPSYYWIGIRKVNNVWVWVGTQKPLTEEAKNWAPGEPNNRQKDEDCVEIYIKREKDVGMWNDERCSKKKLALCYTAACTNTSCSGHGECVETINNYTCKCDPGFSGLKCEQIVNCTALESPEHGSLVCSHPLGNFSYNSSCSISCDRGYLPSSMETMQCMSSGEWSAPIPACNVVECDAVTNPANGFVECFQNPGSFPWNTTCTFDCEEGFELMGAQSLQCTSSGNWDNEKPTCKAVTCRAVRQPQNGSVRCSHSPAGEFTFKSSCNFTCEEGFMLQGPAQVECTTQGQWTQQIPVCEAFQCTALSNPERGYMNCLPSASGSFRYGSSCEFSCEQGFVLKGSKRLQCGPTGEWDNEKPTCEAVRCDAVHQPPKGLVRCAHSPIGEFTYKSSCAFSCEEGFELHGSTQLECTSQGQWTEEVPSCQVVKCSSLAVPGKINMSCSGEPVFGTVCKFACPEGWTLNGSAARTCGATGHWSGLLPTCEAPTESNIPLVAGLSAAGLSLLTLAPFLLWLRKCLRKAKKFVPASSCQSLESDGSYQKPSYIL

Cc1c(C(N)=O)cc([N+](=O)[O-])cc1[N+](=O)[O-]
not listed: [17] | [18] | [19]
inactive: all other assays above

CCCCCCOC(=O)CCCCCCCC(=O)OCCCCCC
inactive: [17] | [18]

COc1ccccc1OCC(O)CO (stereo not drawn)
inactive: [17] | [19] | [18]

COc1ccc(C(=O)c2ccccc2O)c(O)c1
active: [1] 17.3 µM and 20 µM | [2] 10 µM and 14.4 µM | [6] 7.73 µM | [13] 6.03 µM
inactive: [3] | [4] | [5] | [6] | [7] | [8] | [9] | [10] | [11] | [12] | [14] | CD69, CD69 (gene 969) | [15] | [16]

C1CN(CCOCCN2CCOCC2)CCO1
not listed: [17] | [18] | [19]
inactive: all other assays above

Oc1ccc(Oc2ccccc2)cc1
inactive: [17] | [19] | [18]

CCC[Si](OC(C)=O)(OC(C)=O)OC(C)=O
active: [5] 3.83 µM
inactive: [1] | [2] | [3] | [4] | [5] | [6] | [7] | [8] | [9] | [10] | [11] | [12] | [13] | [14] | CD69, CD69 (gene 969) | [15] | [16]

CC(C)C1OCCN1CCOC(=O)NCCCCCCNC(=O)OCCN1CCOC1C(C)C (stereo not drawn)
inactive: [1] | [2] | [3] | [4] | [5] | [6] | [7] | [8] | [9] | [10] | [11] | [12] | [13] | [14] | CD69, CD69 (gene 969) | [15] | [16]
active: [16] 0.149 µM

COc1ccccc1Oc1c(NS(=O)(=O)c2ccc(C(C)(C)C)cc2)nc(-c2ncccn2)nc1OCCO
inactive: [1] | [3] | [5] | [7] | [8] | [9] | [10] | [11] | [12] | [13] | [14] | CD69, CD69 (gene 969) | [15] | [16]
active: [2] 7.97 µM and 11.3 µM | [4] 1.97 µM and 5.36 µM | [6] 3.9 µM and 2.51 µM | [11] 10.4 µM

CCO[Si](OCC)(OCC)c1ccccc1
inactive: [17] | [19] | [18]

CC(C)(C)NC(=O)[C@@H]1CN(Cc2cccnc2)CCN1C[C@@H](O)C[C@@H](Cc1ccccc1)C(=O)N[C@H]1c2ccccc2C[C@H]1O
inactive: [18]

O=C(O)Cc1c[nH]c2ccccc12
inactive: [17] | [19]

CC[N+](CC)(CC(=O)Nc1c(C)cccc1C)Cc1ccccc1 (tested in a mixture with another compound)
inactive: all assays above

C=C(C)C(=O)OCC1CCCO1 (stereo not drawn)
inactive: [17] | [19] | [18]

From PubChem BioAssay (EPA / NIEHS)
